About 83,000 compounds went through this panel and 20% of them were active in at least one assay; those are over-represented in the sample as a whole.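 Results are percent growth after 48 hours of single-concentration exposure. 100 means growth as in untreated cells, lower positive values show inhibition; negative values down to -100 show cell death.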 Unmarked numbers belong to inactive results. Calls of active or inactive are those of the source. Rule for the calls: active = growth percent below 10; inactive = the rest.

Among the test systems are HCT-15 colon; HT29 colon; SNB-75 CNS; SNB-19 CNS; U251 CNS; PC-3 prostate; SK-MEL-5 melanoma; UACC-62 melanoma; LOX IMVI melanoma; SK-MEL-28 melanoma.
Test in all cases: NCI-60 one-dose screen, 48 h (100 = growth as untreated, 0 = no growth, -100 = all killed)
What all share (details): 10 µM unless noted

Turning to `COc1ccc(C(=O)C(C)C)c2ccccc12`, the growth in the test on HCT-15 colon is 99.6%; in the test on HT29 colon, 106%; in the test on SNB-75 CNS, 115%; with SNB-19 CNS, 108%; with U251 CNS it was 110%; with PC-3 prostate it was 93.4%. Moreover, the growth is 109% in the test with SK-MEL-5 melanoma, 106% with UACC-62 melanoma, 96.4% in the test on LOX IMVI melanoma and 126% in the test on SK-MEL-28 melanoma.

Consider `O=C(N/N=C/c1c(Cl)cccc1Cl)c1ccc(C(F)(F)F)nc1Nc1cccc(C(F)(F)F)c1`, for which the growth is -13.5% (active) in the test with HCT-15 colon; 15.6% in the test on HT29 colon; 48.8% in the test with SNB-75 CNS; 19.6% with SNB-19 CNS; 2.92% (active) in the test on U251 CNS; 7.85% (active) with PC-3 prostate. Also, the growth is 7.65% (active) with SK-MEL-5 melanoma, -3.04% (active) with UACC-62 melanoma, 3.01% (active) in the test with LOX IMVI melanoma and 36.6% with SK-MEL-28 melanoma.

`CSc1nc2ccc(C)cc2cc1/C=N/O`: the growth is 86.7% in the test with HCT-15 colon; 93.1% in the test on HT29 colon; 59.2% in the test with SNB-75 CNS; 95.7% in the test on SNB-19 CNS; 78.6% in the test on U251 CNS; 79% with PC-3 prostate. Further, the growth was 90% in the test with SK-MEL-5 melanoma, 77% in the test with UACC-62 melanoma, 91.9% in the test on LOX IMVI melanoma and 101% with SK-MEL-28 melanoma.

With `O=C1CN(CCN2CC(=O)N(Cc3ccccc3)C(=O)C2)CC(=O)N1Cc1ccccc1`, the growth with HCT-15 colon was 113%; in the test with HT29 colon it was 108%; with SNB-75 CNS it was 88%; in the test on SNB-19 CNS, 107%; in the test with U251 CNS, 100%; in the test with PC-3 prostate it was 93.9%. Further, the growth in the test with SK-MEL-5 melanoma was 100%; in the test on UACC-62 melanoma, 103%; in the test with LOX IMVI melanoma it was 96.3%; in the test on SK-MEL-28 melanoma, 107%.

Take `CC(=O)Oc1ccccc1C(=O)N=C1[Se]CCCN1C(=O)c1ccccc1OC(C)=O`: the growth with HCT-15 colon is 21.5%; in the test on HT29 colon, 95.5%; in the test on SNB-75 CNS it was -28.9% (active); in the test with SNB-19 CNS, -55.1% (active); with U251 CNS, 23.4%; in the test on PC-3 prostate it was 19.6%. Also, the growth in the test on SK-MEL-5 melanoma is 74.8%; in the test with UACC-62 melanoma it was 73.6%; in the test on LOX IMVI melanoma it was -64.1% (active); in the test with SK-MEL-28 melanoma, 18.5%.

For the compound `CCOC(=O)Nc1ccc(C(=O)/C=C/c2ccccc2)cc1`, the growth was 85.7% in the test on HCT-15 colon; 37.4% with HT29 colon; 116% in the test with SNB-75 CNS; 81.4% in the test on SNB-19 CNS; 73.6% in the test with U251 CNS; 88.6% with PC-3 prostate. For the same compound, the growth is 92.2% in the test on SK-MEL-5 melanoma, 81.5% in the test on UACC-62 melanoma, 70.5% in the test with LOX IMVI melanoma and 101% in the test on SK-MEL-28 melanoma.

Turning to `O=C(Cc1ccc2c(c1)OCCO2)Nc1nc2ccc(F)cc2s1`, the growth in the test with HCT-15 colon was 77.2%; with HT29 colon, 105%; with SNB-75 CNS, 84.5%; in the test on SNB-19 CNS it was 116%; in the test on U251 CNS, 103%; in the test with PC-3 prostate it was 93.2%. The growth in the test on SK-MEL-5 melanoma is 91.1%; in the test with UACC-62 melanoma, 102%; with LOX IMVI melanoma it was 93.8%; with SK-MEL-28 melanoma, 111%.

Turning to `Cc1nc(/N=C(\N)NC(=O)Nc2ccccc2Cl)sc1C`, the growth in the test on HCT-15 colon is 30.1%; in the test with HT29 colon, 18%; with SNB-75 CNS, -29.2% (active); in the test on SNB-19 CNS it was 44.2%; with U251 CNS, 29.2%; in the test with PC-3 prostate it was 33.1%. In addition, the growth is 32.6% in the test with SK-MEL-5 melanoma, 45.7% in the test with UACC-62 melanoma, 43.3% with LOX IMVI melanoma and 63.2% in the test on SK-MEL-28 melanoma.

For `N#Cc1ccc(NC(=O)c2sc3nc4c(cc3c2N)C(=O)CCC4)cc1`, the growth in the test with HCT-15 colon is 101%; in the test with HT29 colon, 84.9%; with SNB-75 CNS it was 113%; in the test on SNB-19 CNS it was 102%; in the test with U251 CNS, 106%; with PC-3 prostate, 107%. Also, the growth is 92.6% in the test on SK-MEL-5 melanoma, 99.3% in the test on UACC-62 melanoma, 112% with LOX IMVI melanoma and 106% with SK-MEL-28 melanoma.

`O=C1c2cccc3cccc(c23)C(=O)N1N1C(=O)c2cccc3c(NC4CCCCC4)ccc(c23)C1=O`: the growth was 96.6% in the test on HCT-15 colon; 95.9% in the test on HT29 colon; 87.5% in the test on SNB-75 CNS; 89.1% with SNB-19 CNS; 99.7% in the test on U251 CNS; 83.6% in the test with PC-3 prostate. Besides, the growth in the test on SK-MEL-5 melanoma was 96.7%; with UACC-62 melanoma, 83.5%; in the test on LOX IMVI melanoma, 92.1%; in the test on SK-MEL-28 melanoma, 100%.

Consider `CN(C)CCCNc1nc2ccccc2c2c(=O)c3cc(F)ccc3sc12`, for which the growth in the test on HCT-15 colon was 17.7%; with HT29 colon, 4.32% (active); in the test on SNB-75 CNS it was 65.6%; in the test on SNB-19 CNS it was 68.4%; with U251 CNS, 28.5%; in the test on PC-3 prostate, 50.2%. Besides, the growth was 72.6% in the test with SK-MEL-5 melanoma, -53.8% (active) in the test with UACC-62 melanoma, -95% (active) in the test with LOX IMVI melanoma and -42.4% (active) with SK-MEL-28 melanoma.

`Nc1nc(-c2cccc3ccccc23)cc2ccccc12`: the growth was 3.98% (active) in the test with HCT-15 colon; 1.11% (active) in the test on HT29 colon; 7.16% (active) with SNB-75 CNS; 12% in the test with SNB-19 CNS; 16.3% in the test with U251 CNS; 20.5% in the test with PC-3 prostate. The growth was 11% in the test with SK-MEL-5 melanoma, 23.5% in the test with UACC-62 melanoma, 20.9% with LOX IMVI melanoma and 48.2% in the test on SK-MEL-28 melanoma.

Turning to `CNC(C)[C@H]1CCC2C3CCC4C[C@@H](N(C)C(=O)c5ccccc5)CC[C@]4(C)C3CC[C@@]21C` (stereo not given in full), the growth is -42.2% (active) with HCT-15 colon; -33.3% (active) with HT29 colon; 15.5% in the test with SNB-75 CNS; 66.6% in the test on SNB-19 CNS; 29.9% in the test on U251 CNS; 16.3% with PC-3 prostate. Also, the growth in the test with SK-MEL-5 melanoma was -74.2% (active); in the test on UACC-62 melanoma, -66% (active); in the test on LOX IMVI melanoma, -52.2% (active); with SK-MEL-28 melanoma, -71.4% (active).
